Hits are enriched below; roughly 1.6% of the tested compounds scored in any of these assays.
KCNQ2 block – blocks the rat KCNQ2 potassium channel. B-score at 10 µM. hit rate 1.1% among 310,000. CHO-K1 KCNQ2, FluxOR thallium flux, 20 min; hits give low values. O88943. AID 2156;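 active means fluorescence ratio B-score at most minus 3 library SDs, with starting brightness B-score within 2 library SDs, cut at about -5.5 in these data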
Target sequence (O88943 whole entry, looked up): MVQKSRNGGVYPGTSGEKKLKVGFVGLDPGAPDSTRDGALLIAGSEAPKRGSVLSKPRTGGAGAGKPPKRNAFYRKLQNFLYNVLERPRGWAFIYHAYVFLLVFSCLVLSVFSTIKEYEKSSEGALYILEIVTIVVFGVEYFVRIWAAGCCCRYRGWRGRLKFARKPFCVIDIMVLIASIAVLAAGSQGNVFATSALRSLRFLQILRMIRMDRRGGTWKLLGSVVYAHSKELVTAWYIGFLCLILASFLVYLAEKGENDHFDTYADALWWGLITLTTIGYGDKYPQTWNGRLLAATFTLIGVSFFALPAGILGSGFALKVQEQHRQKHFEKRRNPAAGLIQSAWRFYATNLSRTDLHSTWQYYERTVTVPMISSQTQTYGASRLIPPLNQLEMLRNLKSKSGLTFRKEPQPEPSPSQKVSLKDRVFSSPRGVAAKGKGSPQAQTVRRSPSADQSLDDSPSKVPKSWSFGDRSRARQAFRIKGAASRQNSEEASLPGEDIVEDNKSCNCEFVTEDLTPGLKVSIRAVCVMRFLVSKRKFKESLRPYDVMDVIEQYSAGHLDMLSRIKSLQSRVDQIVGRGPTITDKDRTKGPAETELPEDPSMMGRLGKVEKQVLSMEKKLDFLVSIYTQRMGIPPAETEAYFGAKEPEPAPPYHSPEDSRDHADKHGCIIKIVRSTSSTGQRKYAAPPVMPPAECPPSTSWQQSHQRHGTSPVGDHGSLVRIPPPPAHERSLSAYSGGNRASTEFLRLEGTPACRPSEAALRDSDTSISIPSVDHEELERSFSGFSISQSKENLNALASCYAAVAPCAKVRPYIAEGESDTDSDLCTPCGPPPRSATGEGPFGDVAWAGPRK
KCNQ2 pot – potentiators of rat KCNQ2 potassium channel | B-score at 10 µM | CHO-K1 KCNQ2, FluxOR thallium flux fluorescence; hits give high values | AID 2239 | hit rate 0.54% among 310,000 | O88943;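 active means fluorescence ratio B-score at least 3 SD of library B-scores, with initial fluorescence B-score within 3 of them, cut at about 5.3 in these data; same plate scores as AID 2156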;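 further: B-score of peak minus minimum over baseline fluorescence ratio after K+ and Tl+ stimulus; positive B-score means potentiation of KCNQ2 with more thallium influx and brighter signal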
KCNQ2 inh conf – confirmation of rat KCNQ2 potassium channel inhibitors; shares compounds with KCNQ2 block; KCNQ2-expressing cells, thallium flux, inhibition; hits give low values; activity change, negative = inhibition, % at 10 µM; hit rate 57% among 1,000; AID 493025
KCNQ1 spec – selectivity of KCNQ2 inhibitors against human KCNQ1; AID 493026; KCNQ1-expressing cells, FluxOR thallium flux fluorescence; hits give low values; activity change, negative = inhibition, % at 10 µM; shares compounds with KCNQ2 block; hit rate 15% among 1,000;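 active means activity change at least 3 SD of negative controls below their mean in both duplicate wells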;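 further: CHO cells stably transfected with KCNQ1 and depolarized by potassium stimulus; peak minus minimum fluorescence over baseline after thallium addition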
CHO parental ctr – counter-screen for KCNQ2 inhibitors: effect in parental CHO cells | shares compounds with KCNQ2 block | thallium flux counter-screen; hits give low values | activity change, % at 10 µM | hit rate 14% among 1,000
KCNQ2 inh confirm – rat KCNQ2 inhibition confirmed by electrophysiology. shares compounds with KCNQ2 block. AID 588531. KCNQ2-expressing cells, automated patch clamp current. calls only at 10 µM. hit rate 49% among 550
Numbers stand for hits; – = inactive; · = no result given; + = active, no number. Unless noted, how the calls were made is not given here.

SMILES	KCNQ2 block	KCNQ2 pot	KCNQ2 inh conf	KCNQ1 spec	CHO parental ctr	others
O=[N+]([O-])c1cc([N+](=O)[O-])c2c(=Nc3ccccc3)n(-c3ccccc3)n(O)c2c1	-9.8	–	-34%	-40%	-28%	KCNQ2 inh confirm=+
COC(=O)c1ccccc1NC(=O)c1ccc2c(c1)OCCCO2	–	·	·	·	·
CC(C)c1ccc(C(C)NCCS(=O)(=O)c2ccc(Br)cc2)cc1 (configuration not stated)	–	·	·	·	·
O=C(OCc1ccccc1Cl)c1ccccc1C(=O)c1ccccc1	-8.3	–	-36%	-36%	-34%	KCNQ2 inh confirm=–
Cc1cccc(-c2noc(CN(C(=O)CCc3ccccc3)C(C)C)n2)c1	-8	–	-36%	-36%	-28%	KCNQ2 inh confirm=–
CC(C)CNC(=O)CSc1n[nH]c(=O)n1CCc1ccccc1	–	–	·	·	·
C=CCn1c(/N=C/c2ccc(N(C)C)cc2)nc2ccccc21	-7.27	–	–	–	–
Cc1cc(-n2c(C)cc(C(=O)CCl)c2C)no1	–	–	·	·	·
COCc1ccc(C(=O)NC2CC(C)(C)Cc3c2cnn3-c2ccc(OC)cc2)o1 (configuration not stated)	–	·	·	·	·
CCOC(=O)N1CCN(C(=O)CN(C)S(=O)(=O)c2ccc(Cl)cc2)CC1	–	–	·	·	·
Cc1c(Cl)c([N+](=O)[O-])nn1CC(=O)N1CCN(C23CC4CC(CC(C4)C2)C3)CC1	–	·	·	·	·
COc1ccccc1-c1cc(C(F)(F)F)n2ncc(C(=O)N3CCc4ccccc4C3)c2n1	-7.58	–	–	–	–
C=C(C)c1cccc(C(C)(C)NC(=O)N(Cc2ccccc2)Cc2ccco2)c1	-8.7	–	-23%	–	–	KCNQ2 inh confirm=–
O=C(CN(Cc1ccccc1)C(=O)CCC(=O)Nc1nccs1)NCC1CCCO1 (configuration not stated)	–	–	·	·	·
O=C(N/N=C/c1ccccc1)c1sccc1OCc1ccc(F)cc1	-6.8	–	–	–	–
O=C(COC(=O)Cc1c[nH]c2ccccc12)Nc1ccccc1	–	·	·	·	·
Cc1cc(C)n2nc(C(=O)NC3CCCc4ccccc43)nc2n1 (configuration not stated)	–	·	·	·	·
CC(NC(=O)CCC(=O)c1ccccc1)c1ccc(F)cc1 (configuration not stated)	-8.8	–	–	–	–
O=C(CSc1nc2ccccc2c(=O)n1NC(=O)c1ccccc1)c1ccc(Cl)cc1	-10.2	–	-30.0%	–	–	KCNQ2 inh confirm=+
O=C(c1nc2ccc(Cl)cn2c1CN1CCC(O)CC1)N1CCc2ccccc2C1	–	–	·	·	·
C/C(=N/Nc1nc(C)c(C)s1)c1cccc([N+](=O)[O-])c1	–	·	·	·	·
CCCN(CCC)S(=O)(=O)c1ccc(Cl)c([N+](=O)[O-])c1	–	·	·	·	·
CCn1c(SCC(=O)NC(C)c2ccccc2)nc2ccccc21 (configuration not stated)	–	·	·	·	·
O=C(NCCC(=O)N(CCc1ccccc1)Cc1ccccc1)c1ccccc1Cl	-6.7	–	-32%	–	–	KCNQ2 inh confirm=+
Cc1ccc(NC(=O)c2ccccc2OCC(=O)c2ccccc2)cc1	–	·	·	·	·
SMILES	KCNQ2 block	KCNQ2 pot	KCNQ2 inh conf	KCNQ1 spec	CHO parental ctr	others
Clc1ccc(Cl)c(OCCCCNCc2ccccc2)c1	–	·	·	·	·
CN1/C(=C\C(=S)NC(=O)c2ccc([N+](=O)[O-])cc2)C(C)(C)c2ccccc21	–	·	·	·	·
CN(c1ccccc1C(=O)Nc1cccc(Br)c1)S(=O)(=O)c1ccccc1	-6.7	–	–	–	–
CC(=O)Nc1ccc(S(=O)(=O)NCc2nc(-c3ccccc3Cl)no2)cc1	–	–	·	·	·
Cc1ccc(C)c(N2CCN(C(=O)C(Cc3ccccc3)n3cccc3)CC2)c1 (configuration not stated)	-7	–	-24%	–	–	KCNQ2 inh confirm=–
Cc1cc(NS(=O)(=O)c2ccc(NC(=O)COc3ccc(Cl)c(C)c3)cc2)no1	–	·	·	·	·
O=C(CCC(=O)N1CCOc2ccc(Cl)cc21)NCCCN1CCN(Cc2ccccc2)CC1	–	–	·	·	·
CCCCCCCNC(=O)C1(CC2CC(c3cccc(Br)c3)=NO2)CCN(C(=O)c2ccccc2)CC1 (configuration not stated)	–	·	·	·	·
COc1cccc(NC(=O)CN(C)CC(=O)Nc2ccc(C)c([N+](=O)[O-])c2)c1	–	–	·	·	·
CCOc1ccccc1N(C(=O)c1ccccc1Cl)C1=NC(C)(C)CS1	–	·	·	·	·
O=C(Nc1ccc(S(=O)(=O)Nc2cnc3ccccc3n2)cc1)c1cc(F)c(F)cc1Cl	–	–	·	·	·
Cc1cc(NC(=O)c2cc(-c3cccc(OCC(C)C)c3)nc3ccccc23)no1	-11	–	-20%	–	–	KCNQ2 inh confirm=–
COc1ccc(Cc2nnc(Cl)c3ccccc23)cc1OC	–	–	·	·	·
COc1ccc(C2CC(=O)c3cnc(NC(=O)c4cc(OC)cc(OC)c4)nc3C2)cc1 (configuration not stated)	–	–	·	·	·
COc1ccc(-n2c(COc3ccccc3)nnc2SCc2ccc(C#N)cc2)cc1	–	–	·	·	·
COc1ccccc1N1CCN(/N=C/c2cc(OC)c(OC)c(OC)c2)CC1	–	·	·	·	·
C1=C(CCNCC2CC2)CCCC1	–	–	·	·	·
CC1CCN(CCCNC(=O)C2CC(=O)N(CCc3ccccc3)C2)CC1 (configuration not stated)	–	–	·	·	·
CC(=O)c1ccc(Nc2cc(C)nc3c(C)cccc23)cc1	–	·	·	·	·
O=C(CSc1nnc(-c2ccncc2)o1)N1CCc2ccccc2C1	–	–	·	·	·
CC(=O)c1cccc(NC(=O)C(C)OC(=O)CCN=C2NS(=O)(=O)c3ccccc32)c1 (configuration not stated)	–	–	·	·	·
C=CCOC(=O)C1=C(C)N=C2SCCC(=O)N2C1c1ccc(OC(=O)c2ccco2)cc1 (configuration not stated)	–	·	·	·	·
CCc1cc2cc(OC)ccc2nc1SCC(=O)NNC(=O)c1ccco1	–	–	·	·	·
COc1ccccc1C(=O)COC(=O)CCNS(=O)(=O)c1ccc(C)c(C)c1	–	–	·	·	·
Cc1ccccc1-c1nnc(SCc2ccc(F)cc2)o1	-9.12	–	–	–	–
SMILES	KCNQ2 block	KCNQ2 pot	KCNQ2 inh conf	KCNQ1 spec	CHO parental ctr	others
O=C(Nc1ccc(S(=O)(=O)Nc2cnc3ccccc3n2)cc1)c1cccc(OC(F)F)c1	–	–	·	·	·
Cc1ccc2c(c1)CCCN2S(=O)(=O)c1cccc(C(=O)Nc2ccccc2C(=O)O)c1	–	·	·	·	·
COc1ccc(NC(=O)c2c3c(nc4ccccc24)CCN(Cc2ccccc2)C3)c(OC)c1	-11.4	–	–	–	–
O=C(CSC1=NCCN1)NC(c1ccccc1)c1ccccc1	-9.7	–	–	–	–
Cc1cccc(OCC(=O)Nc2ccccc2N2CCCC2)c1C	–	·	·	·	·
CC1CCc2c(sc(NC(=O)c3ccccc3C(=O)O)c2C#N)C1 (configuration not stated)	–	–	·	·	·
Cc1ccc(-n2nnnc2SCC(=O)c2cc(C)n(-c3cc(C)on3)c2C)c(C)c1	-7.5	–	–	–	–
COc1cccc(/C=N/n2c(C3CCCCC3)n[nH]c2=S)c1	–	·	·	·	·
C=C(C)CN1CCN(S(=O)(=O)c2ccc(C)c(N(C)S(=O)(=O)c3ccc(C)cc3)c2C)CC1	-8.5	–	-32%	-32%	-25%	KCNQ2 inh confirm=–
CC(C)c1onc(C(=O)NC(C)c2ccccc2)c1[N+](=O)[O-] (configuration not stated)	–	–	·	·	·

Screening results (PubChem BioAssay)
